PubChem BioAssay (NCI)
Compounds without any hit were thinned out: in the full panel of roughly 83,000, 20% have a hit.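 96-well plates, one dose, 48 hours. Percent growth reported; active if below 10.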 Calls of active or inactive are those of the source.

test system: HS 578T breast; experiment: NCI-60 one-dose screen, 48 h (100 = growth as untreated, 0 = no growth, -100 = all killed); details: 10 µM unless noted

Row | Structure (SMILES) | growth
1 | COc1cc2c(c(OC)c1OC)C(=O)/C(=C/c1cc(C)c(O)c(C)c1)S2 | 29.4% (inactive)
2 | COc1cc(CNC(=O)/C=C/C=C/c2ccc3c(c2)OCO3)ccc1OCc1cn(-c2ccc(Cl)c(Cl)c2)nn1 | 7.23% (active)
3 | COc1ccccc1C(=O)NC(=S)Nc1ccc(-c2nc3ccccc3[nH]2)cc1 | 36.5% (inactive)
4 | O=C(/C=C/C12c3ccccc3C(c3ccccc31)C1C(=O)N(c3ccccc3)C(=O)C12)c1ccc(Cl)cc1 (centres undefined) | 14.1% (inactive)
5 | COc1cc(NC(=O)c2cccc(-c3cc(=O)c4c(O)c(OC)c(OC)cc4o3)c2)cc(OC)c1OC | -3.91% (active)
6 | N#Cc1c(-c2ccccc2)nc(SCC2CO2)nc1N1CCOCC1 (centres undefined) | 50% (inactive)
7 | CCCCN(CCCC)CCCn1c(=O)c2sc3ncccc3c2n2nnc(-c3ccccc3)c12 | 110% (inactive)
8 | CC1(C)CC(=O)c2c(ccc(C(=O)C[C@H](N)CO)c2N)O1 | 82.4% (inactive)
9 | COc1ccc(NC(=O)c2cccc(-c3cc(=O)c4c(O)c(OC)c(OC)cc4o3)c2)cc1 | 56.1% (inactive)
10 | CCn1c(Sc2nnc(NC(C)=O)s2)nc2c1c(=O)n(C)c(=O)n2C | 86.2% (inactive)
11 | COc1cc(NC(=O)c2cccc(-c3cc(=O)c4c(OC)c(OC)c(OC)cc4o3)c2)cc(OC)c1OC | 9.2% (active)
12 | CN(C)CN1CCN(c2ccc3nc(-c4ccc5nc(-c6ccc(C(F)(F)F)cc6)[nH]c5c4)[nH]c3c2)CC1 | 52.8% (inactive)
13 | COc1ccc(C2CC(c3ccc4ccccc4c3)=NN2c2nc(O)c(C3=c4cc(Cl)ccc4=NC3=O)s2)cc1 (centres undefined) | -5.85% (active)
14 | NS(=O)(=O)c1cnccc1-n1ccc(=O)c(S(N)(=O)=O)c1 | 64% (inactive)
15 | O=C(/C=C/C12c3ccccc3C(c3ccccc31)C1C(=O)N(c3ccc(Cl)cc3)C(=O)C12)c1ccccn1 (centres undefined) | 13.9% (inactive)
16 | O=C1CC(c2ccc3c(c2)OCO3)Nc2cc3c(cc21)OCO3 (centres undefined) | 19.5% (inactive)
17 | C=CCOc1cccc(/C=C2\SC(=Nc3ccc(O)cc3)NC2=O)c1 | 18% (inactive)
18 | Cc1cc(-c2ccc(N(C)C)cc2)c2sc(=O)[nH]c2n1 | 48.1% (inactive)
19 | O=C1NC(=S)S/C1=C\N1N=C(c2ccc(Cl)cc2)CC1c1ccc(F)cc1 (centres undefined) | 84.8% (inactive)
20 | COc1ccccc1NC(=O)Nc1ccc(-c2nc3ccccc3o2)cc1 | 99% (inactive)

Row | Structure (SMILES) | growth
21 | O=C(c1ccccc1)c1ccc(N2C(=O)C3C4c5ccccc5C(/C=C/C(=O)c5ccccn5)(c5ccccc54)C3C2=O)cc1 (centres undefined) | 9.77% (active)
22 | Cc1ccc2c(n1)C(=O)C(Oc1ccc(F)cc1)=CC2=O | 105% (inactive)
23 | COc1cc2ccccc2cc1C(=O)NC(=S)Nc1ccc(-c2nc3ccccc3[nH]2)cc1 | 30.7% (inactive)
24 | COc1cc2c(O)n(CCCn3ccnc3)c3c4cnc5cccc(c(=O)c3c2cc1OC)c54 | 73.8% (inactive)
25 | Cc1nn(-c2ccccc2)c2c1C(c1ccc([N+](=O)[O-])cc1)C(C#N)=C(N)O2 (centres undefined) | 103% (inactive)
26 | Cc1ccc(S(=O)(=O)N(CC[C@@H]2C[C@H]2c2cc3ccccc3o2)C(=O)NC2CCCCC2)cc1 | 89.8% (inactive)
27 | N#Cc1c(NC(=O)c2ccc(Br)cc2)sc2c1CCCC2 | 39.1% (inactive)
28 | COc1cc(C(=O)Nc2cc(O)c(CC=C(C)C)c(O)c2)cc2c1O[C@]1(C)CC[C@@H](O)C(C)(C)[C@H]1C2 | 10.3% (inactive)
29 | COc1cc(-c2cccc([N+](=O)[O-])c2)c(-c2nc(-c3ccccc3)c(-c3ccccc3)n2C2CC2)cc1OC | 83.4% (inactive)
30 | O=c1[nH]c(NCc2nnnn2-c2ccc(Br)cc2)nc2sc3c(c12)CCCC3 | 100% (inactive)
31 | CN(C)CCOC(=O)Nc1ccc(Cl)cc1 | 94.7% (inactive)
32 | O=C(NC(=S)Nc1ccc(-c2nc3ccccc3[nH]2)cc1)c1ccc2ccccc2c1 | 11.3% (inactive)
33 | O=c1ccn(C2OC(F)(CO)C(O)C2F)c(=O)[nH]1 (centres undefined) | 94.1% (inactive)
34 | Cc1ccc(NC(=O)C(Cl)Cl)cc1 | 102% (inactive)
35 | CCCCN1CCN(c2ccc3nc(-c4ccc5nc(-c6cc(OC)c(OC)c(OC)c6)[nH]c5c4)[nH]c3c2)CC1 | 45% (inactive)
36 | CCCCCCCCn1cc(C2=C(c3coc4ccc(OC)cc34)C(=O)NC2=O)c2ccccc21 | 101% (inactive)
37 | CCCCN1CCN(c2ccc3nc(-c4ccc5nc(-c6ccc(OCC)c(OCC)c6)[nH]c5c4)[nH]c3c2)CC1 | 35.2% (inactive)
38 | COc1ccc(C2CC(c3ccccc3)=NN2c2nc(C)c(C(C)=O)s2)cc1 (centres undefined) | 93.3% (inactive)
39 | O=C(/C=C/C12c3ccccc3C(c3ccccc31)C1C(=O)NC(=O)C12)c1ccccc1 (centres undefined) | 14.4% (inactive)
